These results are taken from PubChem BioAssay (NCI).

Compounds without any hit were thinned out: in the full panel of roughly 83,000, 20% have a hit.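 Testing used 96-well plates and a 48-hour single-concentration exposure. Example: -40 means 40% of the starting cells died.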 Unmarked numbers belong to inactive results. Activity calls are given as the source filed them. How the source made its calls: active means growth percent below 10; inactive means the rest.

Some test systems named below: K-562 leukemia; MALME-3M melanoma; MDA-MB-231 breast; RXF 393 renal; SF-295 CNS; SF-539 CNS; UACC-257 melanoma; M14 melanoma; HCT-15 colon; HT29 colon; SNB-75 CNS; SNB-19 CNS; U251 CNS; PC-3 prostate; SK-MEL-5 melanoma; UACC-62 melanoma; LOX IMVI melanoma; SK-MEL-28 melanoma; SF-268 CNS.
Holding throughout (experiment): NCI-60 one-dose screen, 48 h (100 = growth as untreated, 0 = no growth, -100 = all killed)
Common to all, as to settings: 10 µM unless noted

With `CC(C)=CCC[C@H](C)c1ccc(C)c2c1OCN(CCO)C2`, the growth was 77.7% in the assay with K-562 leukemia; 89.5% with MALME-3M melanoma; 88.8% with MDA-MB-231 breast; 52.4% in the assay on RXF 393 renal; 98.6% in the assay with SF-295 CNS; 88.2% with SF-539 CNS. Moreover, the growth was 92.3% in the assay on UACC-257 melanoma; 90.9% in the assay on M14 melanoma; 105% with HCT-15 colon; 68.7% with HT29 colon; 58.7% in the assay with SNB-75 CNS; 57.9% in the assay on SNB-19 CNS. In addition, the growth in the assay on U251 CNS is 85.1%; in the assay on PC-3 prostate it was 76.9%; in the assay with SK-MEL-5 melanoma, 81.2%; in the assay with UACC-62 melanoma, 96.1%; in the assay with LOX IMVI melanoma it was 100%; in the assay on SK-MEL-28 melanoma, 111%.

Take `CCCCCCCCCCCCCCCC1=NCC[N+]1(CCO)CCO`: the growth in the assay with K-562 leukemia is 1.44% (active); in the assay on MALME-3M melanoma, 108%; in the assay on MDA-MB-231 breast, 36.7%; in the assay with RXF 393 renal it was 34.9%; in the assay on SF-295 CNS, 76.7%; in the assay with SF-539 CNS it was 73.3%. In addition, the growth is 102% in the assay with UACC-257 melanoma; 7.86% (active) in the assay with M14 melanoma; 31.9% with HCT-15 colon; 12.4% in the assay on HT29 colon; 97.6% with SNB-19 CNS; 39.4% in the assay on U251 CNS. The growth was 32.1% in the assay with PC-3 prostate; 89.6% in the assay on SK-MEL-5 melanoma; 76.2% in the assay with UACC-62 melanoma; 5.42% (active) with LOX IMVI melanoma; 115% with SK-MEL-28 melanoma.

For `COc1cc2c(cc1OCCCOc1cc3c(cc1OC)C(=O)N1CCC[C@H]1C=N3)C=CC(C)(C)O2`, the growth with K-562 leukemia is 71.2%; in the assay with MALME-3M melanoma, 152%; in the assay on MDA-MB-231 breast, 88.6%; in the assay with RXF 393 renal, 94.8%; in the assay with SF-268 CNS, 91.2%; in the assay on SF-295 CNS, 123%. The growth with SF-539 CNS is 126%; with UACC-257 melanoma, 83.9%; with M14 melanoma, 111%; in the assay with HCT-15 colon, 89.9%; in the assay on HT29 colon, 99.7%; with SNB-75 CNS, 93.8%. Besides, the growth with SNB-19 CNS was 85.9%; in the assay with U251 CNS, 66.6%; in the assay on PC-3 prostate, 78.9%; in the assay with SK-MEL-5 melanoma, 66.4%; in the assay with UACC-62 melanoma it was 81%; in the assay with LOX IMVI melanoma, 69.6%. In the assay with SK-MEL-28 melanoma, the growth was 33.2%.

In the case of `COc1cc(/C=C/C(=O)c2c(C)nc3ccccc3c2C)ccc1OCCCOc1cc2c(cc1OC)C(=O)N1CCC[C@H]1C=N2`, the growth in the assay with K-562 leukemia was -10.8% (active); in the assay with MALME-3M melanoma, -37.2% (active); in the assay with MDA-MB-231 breast it was -35.6% (active); in the assay on RXF 393 renal, -83.7% (active); in the assay with SF-268 CNS, -47.9% (active); with SF-295 CNS it was -47.6% (active). Also, the growth in the assay with SF-539 CNS was -87% (active); in the assay with UACC-257 melanoma, -1.91% (active); in the assay with M14 melanoma it was -45.2% (active); in the assay with HCT-15 colon it was -25.9% (active); with HT29 colon it was -71.9% (active); in the assay with SNB-75 CNS, -76.8% (active). Further, the growth in the assay on SNB-19 CNS is -49.8% (active); with U251 CNS, -66.4% (active); with PC-3 prostate it was -15.9% (active); in the assay on SK-MEL-5 melanoma, -98.8% (active); with UACC-62 melanoma, -81.3% (active); with LOX IMVI melanoma, -99.3% (active). Also, the growth in the assay with SK-MEL-28 melanoma is -63.1% (active).

With `CCCCCCCCCC1=NC(C)(C)CN1C(C)(C)CO`, the growth is -25.3% (active) with K-562 leukemia; 106% in the assay with MALME-3M melanoma; 88.1% with MDA-MB-231 breast; 167% in the assay with RXF 393 renal; 94% in the assay with SF-268 CNS; 122% in the assay with SF-295 CNS. The growth with SF-539 CNS was 87.3%; with UACC-257 melanoma, 121%; in the assay with M14 melanoma, 113%; in the assay on HCT-15 colon, 82.2%; with HT29 colon it was 49.2%; with SNB-75 CNS it was 102%. Also, the growth was 92.1% in the assay with SNB-19 CNS; 82.6% in the assay with U251 CNS; 83.8% in the assay with PC-3 prostate; 84% with SK-MEL-5 melanoma; 98.8% in the assay with UACC-62 melanoma; 85.6% in the assay with LOX IMVI melanoma. In the assay on SK-MEL-28 melanoma, the growth was 131%.

Consider `O=C(/C=C/c1cc([N+](=O)[O-])ccc1Cl)c1ccccc1`, for which the growth in the assay with K-562 leukemia is 24.4%; in the assay with MALME-3M melanoma, 102%; in the assay on MDA-MB-231 breast it was 85.9%; in the assay with RXF 393 renal, 97.8%; with SF-268 CNS it was 94.8%; with SF-295 CNS, 95.9%. Besides, the growth with SF-539 CNS was 107%; in the assay with UACC-257 melanoma, 104%; in the assay on HCT-15 colon, 110%; with HT29 colon, 14.3%; in the assay on SNB-75 CNS, 67.7%; in the assay on SNB-19 CNS, 87.8%. In addition, the growth in the assay on U251 CNS is 46%; with PC-3 prostate it was 85.4%; in the assay with SK-MEL-5 melanoma, 87.3%; in the assay with UACC-62 melanoma it was 70.5%; in the assay with LOX IMVI melanoma, -18.9% (active); in the assay on SK-MEL-28 melanoma it was 104%.

For `CN(C)c1ccc(Nc2c3ccccc3nc3ccccc23)cc1`, the growth was 8.82% (active) in the assay with K-562 leukemia; -14% (active) in the assay on MALME-3M melanoma; 43% in the assay with MDA-MB-231 breast; 21.6% in the assay on RXF 393 renal; 27.7% in the assay with SF-268 CNS; -7.58% (active) in the assay on SF-295 CNS. Moreover, the growth was 17.5% in the assay on SF-539 CNS; 18.3% with UACC-257 melanoma; 18.5% in the assay on M14 melanoma; 6.89% (active) with HCT-15 colon; 8.13% (active) in the assay on HT29 colon; 28.4% with SNB-19 CNS. Besides, the growth is 23% with U251 CNS; 33% in the assay on PC-3 prostate; 9.1% (active) in the assay with SK-MEL-5 melanoma; 14.3% with UACC-62 melanoma; -7.85% (active) with LOX IMVI melanoma; 26% in the assay with SK-MEL-28 melanoma.

As to `CC1(C)C2CCC(O)(C(=O)O)C1C2` (stereo not drawn), the growth in the assay on K-562 leukemia was 108%; in the assay with MALME-3M melanoma it was 109%; with MDA-MB-231 breast, 98.9%; in the assay on RXF 393 renal it was 136%; with SF-268 CNS, 112%; in the assay with SF-295 CNS, 103%. The growth in the assay on SF-539 CNS is 103%; with UACC-257 melanoma, 124%; with M14 melanoma, 105%; with HCT-15 colon it was 114%; with HT29 colon it was 110%; in the assay on SNB-75 CNS, 83.4%. Also, the growth is 102% in the assay with SNB-19 CNS; 113% in the assay on U251 CNS; 94.9% with PC-3 prostate; 107% in the assay with SK-MEL-5 melanoma; 91% in the assay with UACC-62 melanoma; 110% with LOX IMVI melanoma. Moreover, the growth in the assay with SK-MEL-28 melanoma was 102%.

Turning to `COCCn1c(Nc2ccc(C(=O)NO)cc2)nc2ccccc21`, the growth with K-562 leukemia was 34.6%; in the assay with MALME-3M melanoma, 30.6%; with MDA-MB-231 breast, 81.5%; in the assay with RXF 393 renal it was 39.1%; with SF-268 CNS, 82.3%; in the assay with SF-295 CNS, 61.9%. The growth in the assay on SF-539 CNS was 62%; with UACC-257 melanoma, 27.8%; in the assay with HCT-15 colon, 74.9%; with HT29 colon it was 44.1%; in the assay on SNB-75 CNS, 22.1%; in the assay on SNB-19 CNS, 69.6%. The growth in the assay with U251 CNS was 61.4%; in the assay on PC-3 prostate, 69.5%; in the assay with SK-MEL-5 melanoma, 47.4%; with UACC-62 melanoma, 25.8%; in the assay on LOX IMVI melanoma, 73.6%; in the assay on SK-MEL-28 melanoma, 61.3%.

As for `COc1cc(C2=NOC(c3cc(OC)c(OC)c(OC)c3)C2)ccc1OCCCCOc1cc2c(cc1OC)C(=O)N1CCC[C@H]1C=N2` (stereo partly drawn), the growth in the assay on K-562 leukemia was 7.5% (active); in the assay with MALME-3M melanoma, -72.2% (active); with MDA-MB-231 breast, 12.3%; in the assay on RXF 393 renal, -79% (active); with SF-268 CNS, -29.5% (active); with SF-295 CNS, 13.4%. Besides, the growth was -89.6% (active) in the assay on SF-539 CNS; 13.7% in the assay with UACC-257 melanoma; -43.7% (active) in the assay on M14 melanoma; 4.27% (active) with HCT-15 colon; -12.3% (active) with HT29 colon; -87.7% (active) with SNB-75 CNS. The growth in the assay on U251 CNS was -9.51% (active); in the assay with PC-3 prostate, -2.09% (active); in the assay with SK-MEL-5 melanoma, -85.3% (active); in the assay on UACC-62 melanoma, -76.6% (active); in the assay with LOX IMVI melanoma, -68.6% (active); in the assay with SK-MEL-28 melanoma, -66.1% (active).
